A selection: hits, their analogues and other compounds. The true share with any hit is near 1.2%.
COUP-TFII inh: NR2F2 transcriptional activity inhibitors, primary screen, cell-based, luciferase reporter, HEK293T, luminescence. COUP transcription factor 2 (Homo sapiens), P24468. HEK293T NGFI-A luciferase reporter. inhibition, % at 8.6 µM. hit rate 0.7% among 370,000;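 active = inhibition above a per-plate cutoff, mean inhibition of test wells between control levels plus 3 SD, cut at about 38% in these data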;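 also: cells cotransfected with COUP-TFII expression vector driving the NGFI-A reporter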
NCOA1 inh: SRC1 coactivator transcriptional activity inhibitors, primary screen, cell-based, luminescence; HEK293 GAL4-SRC1 luciferase reporter; inhibition, % at 3.6 µM; hit rate 0.12% among 360,000;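 active = inhibition above the campaign mean plus 3 SD, with each screening campaign given its own cutoff, cut at about 60% in these data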
NCOA2 inhibitor: inhibition of GAL4-SRC2 driven luciferase reporter, primary screen, SRC2 inhibitor project, cell-based, luminescence. hit rate 0.17% among 370,000. AID 651957, 2012. inhibition, % at 9 µM. Nuclear receptor coactivator 2 (Homo sapiens), Q15596. HEK293 GAL4-SRC2 luciferase reporter;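 active = inhibition above the mean inhibition of all tested compounds plus 3 SD, set per campaign, cut at about 52% in these data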
LRH-1 inv ag: LRH-1 (NR5A2) inverse agonists, primary screen, cell-based, luminescence, HEK293T, StAR-luciferase reporter; Nuclear receptor subfamily 5 group A member 2 (Homo sapiens), O00482; LRH-1 transfected, 24 h; inhibition, % at 3.6 µM; hit rate 0.13% among 360,000;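 active = inhibition above the mean inhibition of all tested compounds plus 3 SD, cut at about 73% in these data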
Target sequence (O00482 whole entry, looked up): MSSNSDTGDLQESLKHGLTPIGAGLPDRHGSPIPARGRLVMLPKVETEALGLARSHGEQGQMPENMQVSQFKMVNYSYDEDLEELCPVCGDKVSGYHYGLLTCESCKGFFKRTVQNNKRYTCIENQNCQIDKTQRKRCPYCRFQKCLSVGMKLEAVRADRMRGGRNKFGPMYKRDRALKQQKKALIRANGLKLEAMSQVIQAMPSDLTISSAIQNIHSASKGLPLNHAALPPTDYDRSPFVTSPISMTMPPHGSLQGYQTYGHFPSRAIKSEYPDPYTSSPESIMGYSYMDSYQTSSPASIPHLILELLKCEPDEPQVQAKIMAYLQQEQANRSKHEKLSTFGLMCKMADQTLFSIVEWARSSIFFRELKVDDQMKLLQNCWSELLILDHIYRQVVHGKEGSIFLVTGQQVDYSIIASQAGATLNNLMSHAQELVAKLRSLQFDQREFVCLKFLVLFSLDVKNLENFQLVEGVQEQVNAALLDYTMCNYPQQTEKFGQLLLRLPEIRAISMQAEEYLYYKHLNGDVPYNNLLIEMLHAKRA
Gli-Sufu antag: Gli-Sufu pathway antagonists, primary screen, luciferase luminescence, Sufu-KO-LIGHT cells, uHTS; AID 588413, 2011; Sufu-KO-LIGHT fibroblasts, Gli luciferase reporter luminescence; inhibition, % at 5 µM; hit rate 0.74% among 340,000;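 active = inhibition above about 55%, limit read from the data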
SRC3 inh: SRC3 coactivator transcriptional activity inhibitors, primary screen, cell-based, luminescence; Nuclear receptor coactivator 3 (Homo sapiens), Q9Y6Q9; HEK293 GAL4-SRC3 luciferase reporter; inhibition, % at 3.6 µM; hit rate 0.17% among 360,000;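 active = inhibition above a per-campaign cutoff, the mean of all compounds plus 3 SD, cut at about 60% in these data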;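 also: higher means less SRC3-driven luciferase light from the GAL4 reporter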
Gli-Sufu confirm: Gli-SUFU pathway antagonists, confirmation, single concentration, luciferase luminescence, Sufu-KO-LIGHT cells | AID 602428, 2012 | hit rate 40% among 2,500 | inhibition, % at 5 µM | shares compounds with Gli-Sufu antag | Gli luciferase reporter;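 active = mean inhibition at 5 µM reaching about 45%, limit read from the data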
Gli cytotox: cytotoxicity in Sufu-KO-LIGHT cells, confirmation, cytotoxicity control for Gli-SUFU antagonist project, cell-based, ATP luminescence, single concentration. shares compounds with Gli-Sufu antag. cytotoxicity, % at 5 µM. hit rate 32% among 2,500. AID 651994, 2013;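 active = mean cytotoxicity at 5 µM above about 25%, limit read from the data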;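 also: cells exposed to compound overnight for roughly 16 to 18 hours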
Wnt3a cs: Wnt3a reporter signal inhibition, confirmation, counter-screen for Gli-SUFU antagonist project, Wnt-LIGHT cells, luminescence, single concentration; shares compounds with Gli-Sufu antag; Wnt3a-driven luciferase reporter; inhibition, % at 6.25 µM; hit rate 20% among 2,500;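 active = mean inhibition above about 25%, limit read from the data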
Numbers stand for hits.

`CCCCCc1nc2c(c(=O)c3ccccc3n2C)c(=O)n1C1CCCCCC1` gave COUP-TFII inh inactive, NCOA1 inh inactive, NCOA2 inhibitor inactive, LRH-1 inv ag inactive, Gli-Sufu antag inactive, SRC3 inh inactive, Gli-Sufu confirm inactive, Gli cytotox inactive and Wnt3a cs inactive.
`CC1=NN=C(c2ccc(N)cc2)c2cc3c(cc2C1)OCO3` gave COUP-TFII inh inactive, NCOA1 inh inactive, NCOA2 inhibitor inactive, LRH-1 inv ag inactive, Gli-Sufu antag inactive and SRC3 inh inactive.
For C=CCN(CC#CCO)Cc1ccc(OC)cc1OC the results were COUP-TFII inh inactive and NCOA2 inhibitor inactive.
C[C@H]1CCC/C=C/C2C[C@H](O)CC2[C@H](O)/C=C/C(=O)O1 (some centres not stated) was read as NCOA1 inh inactive, LRH-1 inv ag 89, Gli-Sufu antag 87 and SRC3 inh 67.
Screening C[C@H]1[C@@H](OS(=O)(=O)O)C[C@@H]2C[C@H]([C@@H](O)c3cc(=O)[nH]c(=O)[nH]3)NC3=NC[C@H]1N32 returned NCOA1 inh inactive, LRH-1 inv ag 99.5, Gli-Sufu antag 76.2 and SRC3 inh inactive.
`CC12CC[C@H]3[C@@H](CCC4(O)C[C@H](O)CCC34/C=N/NC(=O)Cc3ccccc3)C1(O)CCC2C1=CC(=O)OC1` (some centres not stated) gave COUP-TFII inh inactive, NCOA1 inh inactive, NCOA2 inhibitor inactive, LRH-1 inv ag inactive, Gli-Sufu antag inactive and SRC3 inh inactive.
C[C@]12CC[C@H]3C(CCC4(O)CC(O)CC[C@]34C=O)C1=CC[C@H]2c1ccc(=O)oc1 (some centres not stated) was read as COUP-TFII inh inactive, NCOA1 inh inactive, NCOA2 inhibitor inactive, LRH-1 inv ag inactive, Gli-Sufu antag inactive and SRC3 inh inactive.
Cc1nc2ccccc2c(=O)n1-c1cc([N+](=O)[O-])cc([N+](=O)[O-])c1 was read as COUP-TFII inh inactive, NCOA1 inh inactive, NCOA2 inhibitor inactive, LRH-1 inv ag inactive, Gli-Sufu antag inactive and SRC3 inh inactive.
For Cn1c(=O)c2c(nc(-c3ccc(N(CCCl)CCCl)cc3)n2C)n(C)c1=O the results were COUP-TFII inh inactive, NCOA1 inh inactive, NCOA2 inhibitor inactive, LRH-1 inv ag inactive, Gli-Sufu antag inactive and SRC3 inh inactive.
`CC12CC[C@H]3[C@@H](CCC4(O)C[C@H](O)CCC34/C=N/NC(=O)c3ccccc3[N+](=O)[O-])C1(O)CCC2C1=CC(=O)OC1` (some centres not stated) gave COUP-TFII inh inactive, NCOA1 inh inactive, NCOA2 inhibitor inactive, LRH-1 inv ag inactive, Gli-Sufu antag inactive and SRC3 inh inactive.
For O=S(=O)(O)C(=Cc1ccccc1)c1ccccc1 (tested in a mixture with another compound) the results were COUP-TFII inh inactive, NCOA1 inh inactive, NCOA2 inhibitor inactive, LRH-1 inv ag inactive, Gli-Sufu antag inactive and SRC3 inh inactive.
For COC1=C[C@@H]2C3=C([C@@H]2C1=O)[C@@H](NC(C)=O)CCc1cc(OC)c(OC)c(OC)c13 the results were COUP-TFII inh inactive, NCOA1 inh inactive, NCOA2 inhibitor inactive, LRH-1 inv ag inactive, Gli-Sufu antag inactive and SRC3 inh inactive.

Assay outcomes deposited in PubChem by several laboratories.
